The nature of assay [1]: NCI Yeast Anticancer Drug Screen. Data for the rad50 strain (AID 155).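 Note: 0% = growth of vehicle-only cultures of the same strain.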 As to conditions: S. cerevisiae rad50 strain growth inhibition, stronger effect = higher value. In short, it runs like this:
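Compounds were tested on a yeast strain with an engineered DNA damage repair alteration; the reported value is growth inhibition normalised to vehicle treatment.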

Assay [2] can be described thus: NCI Yeast Anticancer Drug Screen. Data for the mec2-1 strain (AID 157). As to conditions: S. cerevisiae mec2-1 strain, stronger effect = higher value. Put shortly:
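mec2-1 yeast strain, carrying an alteration in DNA damage repair or cell cycle control, was exposed to compounds; growth inhibition was measured relative to vehicle-treated controls.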

Assay [3] is described as follows: NCI Yeast Anticancer Drug Screen. Data for the sgs1 mgt1 strain (AID 161).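 Note: 0% = growth of cultures given vehicle only.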 As to conditions: S. cerevisiae sgs1 mgt1 strain, stronger effect = higher value. In short, it runs like this: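 Compounds are added to genetically altered yeast, and growth is compared with cultures given vehicle alone to give percent inhibition.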
Assay [4] in a line: NCI Yeast Anticancer Drug Screen. Data for the cln2 rad14 strain (AID 165).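 Note: 0% = growth equal to vehicle treated cultures.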 The settings on record: S. cerevisiae cln2 rad14 strain, stronger effect = higher value. Put shortly: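 Yeast carrying cln2 and rad14 alterations (cell cycle control and DNA damage repair) were exposed to compounds. Growth inhibition was measured against vehicle-treated controls.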
The nature of assay [5]: NCI Yeast Anticancer Drug Screen. Data for the bub3 strain (AID 167). As to conditions: S. cerevisiae bub3 mutant strain, stronger effect = higher value. In short, it runs like this: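 Growth of a checkpoint-deficient yeast mutant is measured after compound exposure. Values represent inhibition relative to vehicle.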
A short description of assay [6]: NCI Yeast Anticancer Drug Screen. Data for the mlh1 rad18 strain (AID 175). As to conditions: S. cerevisiae mlh1 rad18 strain growth inhibition, stronger effect = higher value. In short, it runs like this: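 Growth inhibition of the yeast strain was measured after compound exposure and expressed relative to vehicle-treated controls. The strain carries defined defects in DNA damage repair.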

Setting [7] is: at 5.0 µM (retest, dose inferred, filed as 0.5).
The mark [8] stands for this setting: at 50.0 µM (retest, dose inferred, filed as 5.0).

These results are taken from PubChem BioAssay (NCI).

Each structure is given as a SMILES string. This is part of a sample that, as a whole, favours compounds with a hit. Of some 79,000 tested, about 15% had one in any assay. Unmarked numbers belong to inactive results. The source made the active and inactive calls. Cut-off read from the data, not from the text of the source: active = growth inhibition above about 70%; inactive = the rest.

Turning to `O=C(NC1CCN(Cc2ccccc2)CC1)c1ccccc1I`, the growth inhibition in assay [1] (setting [7]) was 48%; in assay [1] (setting [8]), 73% (active); in assay [1] (at 50.0 µM) it was 74.3% (active); in assay [2] (setting [7]), 38%; in assay [2] (setting [8]) it was 50%; in assay [2] (at 50.0 µM), 39.9%. Also, the growth inhibition in assay [3] (setting [7]) is 80% (active); in assay [3] (setting [8]), 81% (active); in assay [3] (at 50.0 µM) it was 82.6% (active); in assay [4] (setting [7]) it was 83% (active); in assay [4] (setting [8]), 82% (active); in assay [4] (at 50.0 µM) it was 81% (active). The growth inhibition is 59% in assay [5] (setting [7]); 64% in assay [5] (setting [8]); 74% (active) in assay [5] (at 50.0 µM); 73% (active) in assay [6] (setting [7]); 76% (active) in assay [6] (setting [8]); 80.8% (active) in assay [6] (at 50.0 µM).

Consider `CN(C)c1nc(N(C)C)sc(=O)n1`, for which the growth inhibition was 0% in assay [1] (setting [7]); 91% (active) in assay [1] (setting [8]); 85% (active) in assay [1] (at 50.0 µM); -4% in assay [2] (setting [7]); 28% in assay [2] (setting [8]); 25.8% in assay [2] (at 50.0 µM). For the same compound, the growth inhibition in assay [3] (setting [7]) was 2%; in assay [3] (setting [8]), 78% (active); in assay [3] (at 50.0 µM) it was 69%; in assay [4] (setting [7]) it was 8%; in assay [4] (setting [8]) it was 26%; in assay [4] (at 50.0 µM), 1.5%. For the same compound, the growth inhibition is -10% in assay [5] (setting [7]); 37% in assay [5] (setting [8]); -3.6% in assay [5] (at 50.0 µM); 9% in assay [6] (setting [7]); 86% (active) in assay [6] (setting [8]); 76.3% (active) in assay [6] (at 50.0 µM).

`CC(SC1=CC(=O)c2c(O)ccc(O)c2C1=O)C(=O)O` (stereo not given): the growth inhibition in assay [1] (setting [7]) was 9%; in assay [1] (setting [8]), -19%; in assay [1] (at 50.0 µM), 22.6%; in assay [2] (setting [7]) it was -4%; in assay [2] (setting [8]), -2%; in assay [2] (at 50.0 µM), 11.8%. In addition, the growth inhibition in assay [3] (setting [7]) is 19%; in assay [3] (setting [8]), 5%; in assay [3] (at 50.0 µM) it was 19.9%; in assay [4] (setting [7]) it was -5%; in assay [4] (setting [8]), -6%; in assay [4] (at 50.0 µM), -27.6%. The growth inhibition in assay [5] (setting [7]) was -6%; in assay [5] (setting [8]), -5%; in assay [5] (at 50.0 µM), 4%; in assay [6] (setting [7]), -5%; in assay [6] (setting [8]), -6%; in assay [6] (at 50.0 µM), 25.1%.

As to `COc1cc(/C=C2/C(=O)N(C(=O)c3ccccc3O)N=C2C)cc(OC)c1OC`, the growth inhibition in assay [1] (setting [7]) is -14%; in assay [1] (setting [8]), 23%; in assay [1] (at 50.0 µM), 64%; in assay [2] (setting [7]) it was 9%; in assay [2] (setting [8]) it was 35%; in assay [2] (at 50.0 µM), 16.6%. Also, the growth inhibition in assay [3] (setting [7]) was -8%; in assay [3] (setting [8]), 28%; in assay [3] (at 50.0 µM), 36.5%; in assay [4] (setting [7]), -4%; in assay [4] (setting [8]), 26%; in assay [4] (at 50.0 µM), 26.4%. The growth inhibition is 12% in assay [5] (setting [7]); 80% (active) in assay [5] (setting [8]); 77.1% (active) in assay [5] (at 50.0 µM); 20% in assay [6] (setting [7]); 61% in assay [6] (setting [8]); 39.2% in assay [6] (at 50.0 µM).

For `O=C(OCc1ccccc1CN1CCOCC1)c1ccc(Br)cc1`, the growth inhibition in assay [1] (setting [7]) was -30%; in assay [1] (setting [8]), 29%; in assay [1] (at 50.0 µM) it was 77.3% (active); in assay [2] (setting [7]), -2%; in assay [2] (setting [8]) it was -2%; in assay [2] (at 50.0 µM), 74.5% (active). Moreover, the growth inhibition was -2% in assay [3] (setting [7]); 77% (active) in assay [3] (setting [8]); 93.7% (active) in assay [3] (at 50.0 µM); -1% in assay [4] (setting [7]); -7% in assay [4] (setting [8]); 51.9% in assay [4] (at 50.0 µM). Further, the growth inhibition in assay [5] (setting [7]) is 2%; in assay [5] (setting [8]) it was 41%; in assay [5] (at 50.0 µM), 92.1% (active); in assay [6] (setting [7]), 4%; in assay [6] (setting [8]), 36%; in assay [6] (at 50.0 µM), 76.1% (active).

For `COc1ccc(/C(=N/NC(N)=O)C(c2ccc(OC)cc2)C2C(=O)Oc3ccccc32)cc1` (stereo not given), the growth inhibition in assay [1] (setting [7]) is -7%; in assay [1] (setting [8]) it was 88% (active); in assay [1] (at 50.0 µM) it was 98.2% (active); in assay [2] (setting [7]), -59%; in assay [2] (setting [8]) it was 96% (active); in assay [2] (at 50.0 µM) it was 99% (active). The growth inhibition in assay [3] (setting [7]) was -4%; in assay [3] (setting [8]) it was 86% (active); in assay [3] (at 50.0 µM), 98.6% (active); in assay [4] (setting [7]), 0%; in assay [4] (setting [8]), 77% (active); in assay [4] (at 50.0 µM) it was 88.8% (active). Also, the growth inhibition in assay [5] (setting [7]) is 0%; in assay [5] (setting [8]), 83% (active); in assay [5] (at 50.0 µM), 99.2% (active); in assay [6] (setting [7]), -2%; in assay [6] (setting [8]), 95% (active); in assay [6] (at 50.0 µM) it was 98.4% (active).

Take `CCC(C)(C)C(=O)OCC(=O)c1ccc(-c2ccccc2)cc1`: the growth inhibition in assay [1] (setting [7]) was -15%; in assay [1] (setting [8]), -17%; in assay [1] (at 50.0 µM) it was -5.8%; in assay [2] (setting [7]), 5%; in assay [2] (setting [8]), -4%; in assay [2] (at 50.0 µM) it was 8.25%. Also, the growth inhibition in assay [3] (setting [7]) is 2%; in assay [3] (setting [8]), -3%; in assay [3] (at 50.0 µM), -7.4%; in assay [4] (setting [7]), 33%; in assay [4] (setting [8]) it was -57%; in assay [4] (at 50.0 µM) it was -3.35%. Further, the growth inhibition in assay [5] (setting [7]) was 29%; in assay [5] (setting [8]), 25%; in assay [5] (at 50.0 µM) it was 62.2%; in assay [6] (setting [7]) it was -11%; in assay [6] (setting [8]), -4%; in assay [6] (at 50.0 µM) it was 12.8%.

As for `O=C1OC(C2OC(=O)C(=O)C2C(=O)c2ccc([N+](=O)[O-])cc2)C(C(=O)c2ccc([N+](=O)[O-])cc2)C1=O` (stereo not given), the growth inhibition in assay [1] (setting [7]) was 5%; in assay [1] (setting [8]), 57%; in assay [1] (at 50.0 µM), 91.6% (active); in assay [2] (setting [7]) it was 14%; in assay [2] (setting [8]), 44%; in assay [2] (at 50.0 µM), 59.1%. Besides, the growth inhibition was 10% in assay [3] (setting [7]); 86% (active) in assay [3] (setting [8]); 91.5% (active) in assay [3] (at 50.0 µM); 11% in assay [4] (setting [7]); 22% in assay [4] (setting [8]); 64.2% in assay [4] (at 50.0 µM). Moreover, the growth inhibition in assay [5] (setting [7]) was 5%; in assay [5] (setting [8]), 39%; in assay [5] (at 50.0 µM), 56.6%; in assay [6] (setting [7]), 6%; in assay [6] (setting [8]), 53%; in assay [6] (at 50.0 µM) it was 96.5% (active).

In the case of `CCC1(C)OC(=O)C(c2ccccc2)O1` (stereo not given), the growth inhibition is 1% in assay [1] (setting [7]); -6% in assay [1] (setting [8]); 9.2% in assay [1] (at 50.0 µM); -2% in assay [2] (setting [7]); 7% in assay [2] (setting [8]); -1.85% in assay [2] (at 50.0 µM). Besides, the growth inhibition in assay [3] (setting [7]) is 5%; in assay [3] (setting [8]) it was -5%; in assay [3] (at 50.0 µM), -19.5%; in assay [4] (setting [7]) it was 2%; in assay [4] (setting [8]), 1%; in assay [4] (at 50.0 µM), 9.7%. For the same compound, the growth inhibition is 2% in assay [5] (setting [7]); 3% in assay [5] (setting [8]); -6.45% in assay [5] (at 50.0 µM); -2% in assay [6] (setting [7]); -5% in assay [6] (setting [8]); 17.1% in assay [6] (at 50.0 µM).

As to `CC(O)C(NC(=O)OCc1ccccc1)C(=O)OC(c1ccccc1)c1ccccc1` (stereo not given), the growth inhibition is 0% in assay [1] (setting [7]); 95% (active) in assay [1] (setting [8]); 98% (active) in assay [1] (at 50.0 µM); 17% in assay [2] (setting [7]); 99% (active) in assay [2] (setting [8]); 97.8% (active) in assay [2] (at 50.0 µM). Also, the growth inhibition is -23% in assay [3] (setting [7]); 98% (active) in assay [3] (setting [8]); 97.5% (active) in assay [3] (at 50.0 µM); -3% in assay [4] (setting [7]); 96% (active) in assay [4] (setting [8]); 97% (active) in assay [4] (at 50.0 µM). Moreover, the growth inhibition in assay [5] (setting [7]) is 2%; in assay [5] (setting [8]) it was 97% (active); in assay [5] (at 50.0 µM), 97.3% (active); in assay [6] (setting [7]), 10%; in assay [6] (setting [8]) it was 97% (active); in assay [6] (at 50.0 µM) it was 96.5% (active).
